# Assay results from paper PMC7862700, “An all-to-all approach to the identification of sequence-specific readers for epigenetic DNA modifications on cytosine”.
# Key:
# Test in all cases: DAPPL (digital affinity profiling via proximity ligation, sequencing); 10 mM Tris-HCl pH 7.5, 50 mM NaCl, 1 mM DTT, 4% glycerol, room temperature, 30 min; GST-TFs on glutathione beads, 16-mer random dsDNA library, 0.1% formaldehyde crosslink after washing; high values mean tight binding
# FEV = biological target: T1, FEV (Homo sapiens, UniProt Q99581 1-238); conditions: protein: recombinant; tags: N-terminal GST; dsDNA, one strand shown
# T1 sequence: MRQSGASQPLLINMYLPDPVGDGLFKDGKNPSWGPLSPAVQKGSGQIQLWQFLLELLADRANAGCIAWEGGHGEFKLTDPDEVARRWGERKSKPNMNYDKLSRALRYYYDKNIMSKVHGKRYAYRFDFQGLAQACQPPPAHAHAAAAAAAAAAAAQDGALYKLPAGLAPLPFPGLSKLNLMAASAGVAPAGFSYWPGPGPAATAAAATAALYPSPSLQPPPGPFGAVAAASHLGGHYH
# Outline: (§1)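 Human transcription factors were made in yeast as GST fusions, captured on glutathione beads and barcoded with DNA. With a tag-only sample included, the pool was incubated with 200 nmole of a random double-stranded 16-mer DNA library in Tris/NaCl/DTT/glycerol buffer at room temperature for 30 min, then crosslinked with 0.1% formaldehyde after washing, ligated by proximity, amplified and sequenced. For binding signal, each hexamer's read frequency for a factor is divided by its frequency for the tag-only sample.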
# ETV5 = ETV5 (Homo sapiens, UniProt P41161 1-510); conditions: protein: recombinant; tags: N-terminal GST; dsDNA, one strand shown
# Chain of ETV5 (P41161 whole entry): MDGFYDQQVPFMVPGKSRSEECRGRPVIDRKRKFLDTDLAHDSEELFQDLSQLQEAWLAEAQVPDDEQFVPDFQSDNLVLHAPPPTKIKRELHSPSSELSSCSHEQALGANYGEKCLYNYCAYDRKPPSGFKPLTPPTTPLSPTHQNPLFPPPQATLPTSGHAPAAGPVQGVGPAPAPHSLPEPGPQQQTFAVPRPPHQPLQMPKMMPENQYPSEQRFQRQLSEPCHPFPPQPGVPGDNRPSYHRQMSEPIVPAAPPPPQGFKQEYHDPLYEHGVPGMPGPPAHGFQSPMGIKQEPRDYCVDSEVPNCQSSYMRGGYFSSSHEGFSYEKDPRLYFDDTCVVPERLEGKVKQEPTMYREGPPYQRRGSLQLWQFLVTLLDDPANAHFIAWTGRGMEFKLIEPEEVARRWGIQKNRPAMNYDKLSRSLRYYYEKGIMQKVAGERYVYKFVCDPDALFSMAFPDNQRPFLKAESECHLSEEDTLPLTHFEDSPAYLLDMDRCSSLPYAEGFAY
# Outline: as §1
# HSF1 = HSF1 (Homo sapiens, UniProt Q00613 1-529); conditions: protein: recombinant; tags: N-terminal GST; chain copies: 3; dsDNA, one strand shown
# Chain of HSF1 (Q00613 whole entry): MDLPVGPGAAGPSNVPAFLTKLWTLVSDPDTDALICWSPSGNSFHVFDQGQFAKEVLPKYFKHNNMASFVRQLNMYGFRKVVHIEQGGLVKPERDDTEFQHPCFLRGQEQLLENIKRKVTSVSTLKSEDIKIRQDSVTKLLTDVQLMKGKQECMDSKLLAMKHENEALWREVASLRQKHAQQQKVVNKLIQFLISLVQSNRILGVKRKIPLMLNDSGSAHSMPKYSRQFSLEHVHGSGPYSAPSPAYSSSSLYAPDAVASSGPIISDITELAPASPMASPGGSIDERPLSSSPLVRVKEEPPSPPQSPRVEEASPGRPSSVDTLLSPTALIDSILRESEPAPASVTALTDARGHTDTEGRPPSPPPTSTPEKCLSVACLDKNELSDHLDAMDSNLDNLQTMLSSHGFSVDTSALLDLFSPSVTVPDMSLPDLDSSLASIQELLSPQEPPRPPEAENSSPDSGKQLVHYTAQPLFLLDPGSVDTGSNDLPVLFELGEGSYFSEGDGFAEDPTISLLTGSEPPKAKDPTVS
# Outline: as §1
# SPIC = biological target: T2, SPIC (Homo sapiens, UniProt Q8N5J4 1-248); conditions: protein: recombinant; tags: N-terminal GST; dsDNA, one strand shown
# T2 sequence: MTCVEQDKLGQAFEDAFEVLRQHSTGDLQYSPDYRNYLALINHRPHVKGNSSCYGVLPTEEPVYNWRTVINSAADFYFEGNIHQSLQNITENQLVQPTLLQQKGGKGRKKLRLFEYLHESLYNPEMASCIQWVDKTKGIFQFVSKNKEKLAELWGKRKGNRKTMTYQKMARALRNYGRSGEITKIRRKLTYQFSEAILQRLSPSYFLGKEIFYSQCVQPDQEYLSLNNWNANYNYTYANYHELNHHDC
# Outline: as §1
# ELF4 = ELF4 (Homo sapiens, UniProt Q99607 1-663); conditions: protein: recombinant; tags: N-terminal GST; dsDNA, one strand shown
# Chain of ELF4 (Q99607 whole entry): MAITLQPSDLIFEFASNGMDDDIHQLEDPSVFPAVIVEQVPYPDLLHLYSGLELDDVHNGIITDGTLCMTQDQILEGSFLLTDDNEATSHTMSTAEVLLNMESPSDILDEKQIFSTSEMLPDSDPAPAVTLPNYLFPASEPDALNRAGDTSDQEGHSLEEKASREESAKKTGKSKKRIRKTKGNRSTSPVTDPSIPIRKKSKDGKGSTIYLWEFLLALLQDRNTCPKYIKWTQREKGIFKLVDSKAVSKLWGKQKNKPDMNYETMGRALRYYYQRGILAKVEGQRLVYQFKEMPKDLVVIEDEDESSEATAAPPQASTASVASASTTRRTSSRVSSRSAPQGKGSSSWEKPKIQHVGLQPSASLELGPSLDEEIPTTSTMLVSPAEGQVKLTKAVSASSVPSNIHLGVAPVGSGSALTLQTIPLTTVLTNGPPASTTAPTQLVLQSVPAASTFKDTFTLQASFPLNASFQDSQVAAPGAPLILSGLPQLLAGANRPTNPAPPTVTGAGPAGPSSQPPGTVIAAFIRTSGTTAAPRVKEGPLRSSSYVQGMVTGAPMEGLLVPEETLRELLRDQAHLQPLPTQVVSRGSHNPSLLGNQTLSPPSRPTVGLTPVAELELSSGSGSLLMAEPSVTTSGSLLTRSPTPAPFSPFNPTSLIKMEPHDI
# Outline: as §1
# ELK4 = biological target: T3, ELK4 (Homo sapiens, UniProt P28324-2 1-405); conditions: protein: recombinant; tags: N-terminal GST; dsDNA, one strand shown
# T3 sequence: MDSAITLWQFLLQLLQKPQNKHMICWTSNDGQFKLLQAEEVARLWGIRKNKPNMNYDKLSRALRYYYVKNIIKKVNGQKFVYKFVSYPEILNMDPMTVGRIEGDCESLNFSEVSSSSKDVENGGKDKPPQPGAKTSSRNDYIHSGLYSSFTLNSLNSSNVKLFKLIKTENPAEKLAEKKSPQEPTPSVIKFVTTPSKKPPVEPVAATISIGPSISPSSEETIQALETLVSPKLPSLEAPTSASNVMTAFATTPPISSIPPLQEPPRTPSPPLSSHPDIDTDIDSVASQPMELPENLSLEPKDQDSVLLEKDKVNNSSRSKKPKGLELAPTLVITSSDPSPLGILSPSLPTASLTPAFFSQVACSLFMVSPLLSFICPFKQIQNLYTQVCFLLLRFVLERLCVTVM
# Outline: as §1
# ETV2 = biological target: T4, ETV2 (Homo sapiens, UniProt O00321 1-342); conditions: protein: recombinant; tags: N-terminal GST; dsDNA, one strand shown
# T4 sequence: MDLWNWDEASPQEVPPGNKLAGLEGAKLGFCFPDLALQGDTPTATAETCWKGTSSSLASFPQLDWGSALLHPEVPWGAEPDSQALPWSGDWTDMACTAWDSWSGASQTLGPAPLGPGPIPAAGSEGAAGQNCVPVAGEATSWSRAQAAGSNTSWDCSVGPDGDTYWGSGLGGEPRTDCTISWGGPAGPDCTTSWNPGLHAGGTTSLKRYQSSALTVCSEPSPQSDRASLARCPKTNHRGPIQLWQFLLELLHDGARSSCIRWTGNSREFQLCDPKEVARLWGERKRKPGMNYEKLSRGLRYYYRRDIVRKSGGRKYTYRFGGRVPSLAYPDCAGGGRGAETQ
# Outline: as §1
# ELF3 = biological target: T5, ELF3 (Homo sapiens, UniProt P78545 1-371); conditions: protein: recombinant; tags: N-terminal GST; dsDNA, one strand shown
# T5 sequence: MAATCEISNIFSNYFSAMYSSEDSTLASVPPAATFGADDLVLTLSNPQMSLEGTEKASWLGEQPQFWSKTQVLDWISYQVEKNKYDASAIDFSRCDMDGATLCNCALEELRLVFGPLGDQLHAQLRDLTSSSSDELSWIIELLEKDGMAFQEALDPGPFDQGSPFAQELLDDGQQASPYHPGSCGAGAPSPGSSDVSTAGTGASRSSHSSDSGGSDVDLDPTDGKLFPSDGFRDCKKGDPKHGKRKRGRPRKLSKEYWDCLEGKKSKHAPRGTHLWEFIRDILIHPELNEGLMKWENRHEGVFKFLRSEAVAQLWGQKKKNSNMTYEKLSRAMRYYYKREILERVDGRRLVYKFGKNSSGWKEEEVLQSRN
# Outline: as §1
# CRX = CRX (Homo sapiens, UniProt O43186 1-299); conditions: protein: recombinant; tags: N-terminal GST; dsDNA, one strand shown
# Chain of CRX (O43186 whole entry): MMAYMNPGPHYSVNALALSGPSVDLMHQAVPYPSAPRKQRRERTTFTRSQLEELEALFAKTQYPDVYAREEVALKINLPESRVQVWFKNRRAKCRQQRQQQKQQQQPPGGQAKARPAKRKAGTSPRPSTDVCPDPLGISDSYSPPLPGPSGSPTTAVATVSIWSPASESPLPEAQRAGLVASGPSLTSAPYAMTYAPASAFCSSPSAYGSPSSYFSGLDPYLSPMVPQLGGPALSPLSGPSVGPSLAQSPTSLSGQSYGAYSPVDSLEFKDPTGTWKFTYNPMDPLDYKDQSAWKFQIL
# Outline: as §1
# ETV1 = ETV1 (Homo sapiens, UniProt P50549 1-477); conditions: protein: recombinant; tags: N-terminal GST; dsDNA, one strand shown
# Chain of ETV1 (P50549 whole entry): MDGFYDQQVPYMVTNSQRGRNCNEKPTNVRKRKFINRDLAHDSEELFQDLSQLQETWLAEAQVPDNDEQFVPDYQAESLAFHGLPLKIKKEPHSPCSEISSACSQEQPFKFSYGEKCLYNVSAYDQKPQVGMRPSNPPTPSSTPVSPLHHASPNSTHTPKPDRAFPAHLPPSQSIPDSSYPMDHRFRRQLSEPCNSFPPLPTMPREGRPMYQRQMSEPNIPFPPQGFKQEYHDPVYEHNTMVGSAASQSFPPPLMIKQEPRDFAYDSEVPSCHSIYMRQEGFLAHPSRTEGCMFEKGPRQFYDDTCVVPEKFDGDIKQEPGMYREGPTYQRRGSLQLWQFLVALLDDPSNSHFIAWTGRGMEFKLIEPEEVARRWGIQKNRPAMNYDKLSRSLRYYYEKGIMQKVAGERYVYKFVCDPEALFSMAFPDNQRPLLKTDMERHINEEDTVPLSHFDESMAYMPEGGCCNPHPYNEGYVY
# Outline: as §1
# ERF = biological target: T6, ERF (Homo sapiens, UniProt P50548 1-548); conditions: protein: recombinant; tags: N-terminal GST; dsDNA, one strand shown
# T6 sequence: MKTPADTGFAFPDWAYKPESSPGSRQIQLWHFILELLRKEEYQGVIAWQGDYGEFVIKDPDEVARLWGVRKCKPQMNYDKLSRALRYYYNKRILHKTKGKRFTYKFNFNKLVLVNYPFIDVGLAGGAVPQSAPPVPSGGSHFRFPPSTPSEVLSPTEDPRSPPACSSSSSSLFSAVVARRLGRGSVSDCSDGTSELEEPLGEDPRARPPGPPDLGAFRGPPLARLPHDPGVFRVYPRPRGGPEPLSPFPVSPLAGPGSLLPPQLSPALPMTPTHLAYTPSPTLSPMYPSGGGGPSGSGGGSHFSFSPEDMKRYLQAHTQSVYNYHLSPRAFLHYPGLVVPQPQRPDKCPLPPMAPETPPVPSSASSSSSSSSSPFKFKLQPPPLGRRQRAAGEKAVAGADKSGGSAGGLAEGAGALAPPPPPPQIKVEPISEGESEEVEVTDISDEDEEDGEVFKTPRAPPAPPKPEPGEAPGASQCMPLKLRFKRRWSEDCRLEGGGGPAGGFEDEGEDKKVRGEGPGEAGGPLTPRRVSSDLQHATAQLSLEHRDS
# Outline: as §1
# ETV3L = biological target: T7, ETV3L (Homo sapiens, UniProt Q6ZN32 1-361); conditions: protein: recombinant; tags: N-terminal GST; dsDNA, one strand shown
# T7 sequence: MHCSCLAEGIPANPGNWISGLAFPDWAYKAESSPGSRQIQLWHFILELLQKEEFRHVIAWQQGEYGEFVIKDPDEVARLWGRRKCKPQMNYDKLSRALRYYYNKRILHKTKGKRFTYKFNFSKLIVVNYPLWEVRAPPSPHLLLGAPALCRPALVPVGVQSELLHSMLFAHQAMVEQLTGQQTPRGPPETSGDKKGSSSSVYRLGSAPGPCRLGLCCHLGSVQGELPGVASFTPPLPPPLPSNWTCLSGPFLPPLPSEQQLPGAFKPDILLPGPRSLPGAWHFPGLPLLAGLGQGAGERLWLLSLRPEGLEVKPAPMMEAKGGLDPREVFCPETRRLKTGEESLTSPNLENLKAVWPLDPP
# Outline: as §1
# ETS2 = biological target: T8, ETS2 (Homo sapiens, UniProt P15036 1-469); conditions: protein: recombinant; tags: N-terminal GST; dsDNA, one strand shown
# T8 sequence: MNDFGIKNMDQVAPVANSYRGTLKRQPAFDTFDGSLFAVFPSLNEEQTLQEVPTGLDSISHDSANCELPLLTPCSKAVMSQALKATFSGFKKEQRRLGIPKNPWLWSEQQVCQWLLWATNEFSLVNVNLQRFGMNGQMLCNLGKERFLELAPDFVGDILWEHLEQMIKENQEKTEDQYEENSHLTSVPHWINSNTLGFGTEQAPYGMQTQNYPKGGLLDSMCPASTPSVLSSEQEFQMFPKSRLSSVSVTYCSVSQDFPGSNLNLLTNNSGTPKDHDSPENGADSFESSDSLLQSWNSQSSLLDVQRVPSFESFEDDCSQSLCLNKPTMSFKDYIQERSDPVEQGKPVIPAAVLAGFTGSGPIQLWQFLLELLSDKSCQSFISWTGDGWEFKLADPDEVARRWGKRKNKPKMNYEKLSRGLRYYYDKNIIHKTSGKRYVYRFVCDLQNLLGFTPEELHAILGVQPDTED
# Outline: as §1
# SPDEF = biological target: T9, SPDEF (Homo sapiens, UniProt O95238 1-335); conditions: protein: recombinant; tags: N-terminal GST; dsDNA, one strand shown
# T9 sequence: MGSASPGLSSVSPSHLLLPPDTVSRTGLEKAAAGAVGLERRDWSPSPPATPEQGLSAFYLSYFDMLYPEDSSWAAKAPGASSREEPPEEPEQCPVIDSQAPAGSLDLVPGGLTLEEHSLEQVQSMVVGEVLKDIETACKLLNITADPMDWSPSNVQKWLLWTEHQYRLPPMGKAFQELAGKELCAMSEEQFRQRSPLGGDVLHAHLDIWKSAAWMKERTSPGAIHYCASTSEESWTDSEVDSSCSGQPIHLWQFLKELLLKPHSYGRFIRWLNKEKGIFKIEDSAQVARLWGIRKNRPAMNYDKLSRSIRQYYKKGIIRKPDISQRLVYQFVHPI
# Outline: as §1
# ETV7 = biological target: T10, ETV7 (Homo sapiens, UniProt Q9Y603 1-341); conditions: protein: recombinant; tags: N-terminal GST; dsDNA, one strand shown
# T10 sequence: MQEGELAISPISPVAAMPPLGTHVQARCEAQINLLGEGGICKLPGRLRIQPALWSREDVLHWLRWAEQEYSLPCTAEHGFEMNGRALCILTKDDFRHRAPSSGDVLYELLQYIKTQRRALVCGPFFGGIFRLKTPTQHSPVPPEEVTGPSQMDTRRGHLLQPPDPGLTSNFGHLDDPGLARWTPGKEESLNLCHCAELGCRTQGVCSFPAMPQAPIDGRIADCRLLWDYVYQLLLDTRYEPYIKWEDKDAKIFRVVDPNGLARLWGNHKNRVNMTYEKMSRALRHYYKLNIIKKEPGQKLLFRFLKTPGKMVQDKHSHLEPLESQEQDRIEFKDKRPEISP
# Outline: as §1
# ELF5 = biological target: T11, ELF5 (Homo sapiens, UniProt Q9UKW6-2 1-255); conditions: protein: recombinant; tags: N-terminal GST; dsDNA, one strand shown
# T11 sequence: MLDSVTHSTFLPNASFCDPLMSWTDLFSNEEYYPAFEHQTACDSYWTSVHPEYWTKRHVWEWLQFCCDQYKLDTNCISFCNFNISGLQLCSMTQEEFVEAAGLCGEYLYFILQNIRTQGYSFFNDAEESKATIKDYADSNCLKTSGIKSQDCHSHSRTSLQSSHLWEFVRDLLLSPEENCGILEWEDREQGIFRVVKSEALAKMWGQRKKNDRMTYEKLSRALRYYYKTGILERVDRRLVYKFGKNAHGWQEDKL
# Outline: as §1
# ETV3 = biological target: T12, ETV3 (Homo sapiens, UniProt P41162-2 1-143); conditions: protein: recombinant; tags: N-terminal GST; dsDNA, one strand shown
# T12 sequence: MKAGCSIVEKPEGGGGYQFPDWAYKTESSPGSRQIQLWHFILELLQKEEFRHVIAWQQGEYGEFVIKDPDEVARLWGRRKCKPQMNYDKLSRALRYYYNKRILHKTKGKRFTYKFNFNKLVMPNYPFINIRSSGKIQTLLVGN
# Outline: as §1
# ETV6 = ETV6 (Homo sapiens, UniProt P41212 1-452); conditions: protein: recombinant; tags: N-terminal GST; dsDNA, one strand shown
# Chain of ETV6 (P41212 whole entry): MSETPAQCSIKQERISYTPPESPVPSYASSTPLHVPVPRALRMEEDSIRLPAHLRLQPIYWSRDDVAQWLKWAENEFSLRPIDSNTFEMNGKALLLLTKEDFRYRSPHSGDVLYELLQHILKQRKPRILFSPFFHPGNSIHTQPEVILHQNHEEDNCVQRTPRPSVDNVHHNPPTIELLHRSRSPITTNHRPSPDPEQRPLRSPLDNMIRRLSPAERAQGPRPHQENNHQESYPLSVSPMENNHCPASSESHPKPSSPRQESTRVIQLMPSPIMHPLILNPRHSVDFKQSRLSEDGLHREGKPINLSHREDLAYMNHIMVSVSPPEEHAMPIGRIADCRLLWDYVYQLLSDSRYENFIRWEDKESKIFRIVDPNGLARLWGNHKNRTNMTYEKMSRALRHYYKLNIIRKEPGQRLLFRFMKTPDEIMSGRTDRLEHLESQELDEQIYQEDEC
# Outline: as §1
sequence,measurement,setting,value
ACATGC,binding signal,FEV,"1.3 fold enrichment (6-mer frequency, TF over GST control)"
same,binding signal,ETV5,"1.25 fold enrichment (6-mer frequency, TF over GST control)"
same,binding signal,HSF1,"1.1 fold enrichment (6-mer frequency, TF over GST control)"
same,binding signal,SPIC,"1.27 fold enrichment (6-mer frequency, TF over GST control)"
same,binding signal,ELF4,"1.26 fold enrichment (6-mer frequency, TF over GST control)"
same,binding signal,ELK4,"1.2 fold enrichment (6-mer frequency, TF over GST control)"
same,binding signal,ETV2,"1.44 fold enrichment (6-mer frequency, TF over GST control)"
same,binding signal,ELF3,"1.28 fold enrichment (6-mer frequency, TF over GST control)"
same,binding signal,CRX,"1.03 fold enrichment (6-mer frequency, TF over GST control)"
same,binding signal,ETV1,"1.3 fold enrichment (6-mer frequency, TF over GST control)"
same,binding signal,ERF,"1.37 fold enrichment (6-mer frequency, TF over GST control)"
same,binding signal,ETV3L,"1.26 fold enrichment (6-mer frequency, TF over GST control)"
same,binding signal,ETS2,"1.25 fold enrichment (6-mer frequency, TF over GST control)"
same,binding signal,SPDEF,"1.24 fold enrichment (6-mer frequency, TF over GST control)"
same,binding signal,ETV7,"1.23 fold enrichment (6-mer frequency, TF over GST control)"
same,binding signal,ELF5,"1.23 fold enrichment (6-mer frequency, TF over GST control)"
same,binding signal,ETV3,"1.22 fold enrichment (6-mer frequency, TF over GST control)"
same,binding signal,ETV6,"1.45 fold enrichment (6-mer frequency, TF over GST control)"
